Assay results: PubChem BioAssay (EPA / NIEHS)
Records with an inconclusive call do not appear. Activity calls are given as the source filed them. Rule for the calls, unless noted: active = hit-call score of the fitted dose curve at least 0.9, where 1 is the maximum; inactive = score below 0.9.

Key:
[1] = target: human Peroxisome Proliferator-activated Receptor alpha (PPARa), PPARA (gene 5465) (UniProt Q07869); experiment: ATG_PPARa_TRANS: Attagene TRANS-FACTORIAL HepG2 Assay for human Peroxisome Proliferator-activated Receptor alpha (PPARa) (AID 2283001; active = hit-call score of the fitted dose curve at least 0.9, where 1 is the maximum)
Sequence of human Peroxisome Proliferator-activated Receptor alpha (PPARa), PPARA (gene 5465) (Q07869 whole entry, looked up, the tested form may be a part): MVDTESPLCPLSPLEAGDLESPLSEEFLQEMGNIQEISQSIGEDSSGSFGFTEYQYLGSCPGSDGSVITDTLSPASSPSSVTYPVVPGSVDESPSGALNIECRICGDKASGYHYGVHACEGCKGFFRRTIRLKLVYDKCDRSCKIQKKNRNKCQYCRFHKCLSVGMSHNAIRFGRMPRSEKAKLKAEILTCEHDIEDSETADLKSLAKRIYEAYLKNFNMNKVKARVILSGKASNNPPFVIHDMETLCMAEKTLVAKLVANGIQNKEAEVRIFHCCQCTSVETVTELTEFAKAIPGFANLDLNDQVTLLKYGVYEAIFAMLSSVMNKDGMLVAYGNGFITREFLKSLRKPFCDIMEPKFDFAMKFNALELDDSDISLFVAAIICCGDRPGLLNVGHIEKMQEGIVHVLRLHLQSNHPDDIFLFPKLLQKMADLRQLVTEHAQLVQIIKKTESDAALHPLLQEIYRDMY
How it was run: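 Exposure: 24 h, transiently transfected HepG2 cells. Endpoint: GAL4-UAS reporter mRNA, RT-PCR with capillary electrophoresis fluorescence. Baseline: DMSO; increases fitted.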

[2] = target: human Peroxisome Proliferator-activated Receptor delta (PPARd), PPARD (gene 5467) (UniProt Q03181); experiment: ATG_PPARd_TRANS: Attagene TRANS-FACTORIAL HepG2 Assay for human Peroxisome Proliferator-activated Receptor delta (PPARd) (AID 2283002; active = hit-call score of the fitted dose curve at least 0.9, where 1 is the maximum)
Sequence of human Peroxisome Proliferator-activated Receptor delta (PPARd), PPARD (gene 5467) (Q03181 whole entry, looked up, the tested form may be a part): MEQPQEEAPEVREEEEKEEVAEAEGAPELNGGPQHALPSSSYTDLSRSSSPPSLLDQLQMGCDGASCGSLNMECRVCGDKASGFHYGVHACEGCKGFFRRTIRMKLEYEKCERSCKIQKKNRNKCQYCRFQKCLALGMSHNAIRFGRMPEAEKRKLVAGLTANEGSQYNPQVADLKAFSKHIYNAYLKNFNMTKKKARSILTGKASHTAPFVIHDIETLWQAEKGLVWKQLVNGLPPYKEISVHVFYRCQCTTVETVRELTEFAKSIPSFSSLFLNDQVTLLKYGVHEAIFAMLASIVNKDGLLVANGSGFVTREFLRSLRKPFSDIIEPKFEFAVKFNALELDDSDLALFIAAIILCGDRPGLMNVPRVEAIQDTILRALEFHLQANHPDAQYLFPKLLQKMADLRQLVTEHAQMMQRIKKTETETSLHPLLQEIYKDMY
How it was run: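 HepG2 cells transiently transfected with multiplexed GAL4-UAS reporter units and exogenous chimeric NR-Gal4 proteins; 24 h compound exposure. Reporter mRNA measured by RT-PCR, 6-FAM labelling, HpaI digestion and capillary electrophoresis; gain of signal versus DMSO.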

[3] = read-out: Intercellular Adhesion Molecule 1 (ICAM1), ICAM1 (gene 3383); experiment: BSK_3C_ICAM1: BioMAP Diversity Plus: 3C Assay for Intercellular Adhesion Molecule 1 (ICAM1) Biomarker Activity (AID 2283003); settings: primary human endothelial cells (HUVEC); actives raise or lower the signal
How it was run: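 ELISA read-out of ICAM-1; HUVEC (primary human), 3C system, 24 h post-dosing; bidirectional fit vs DMSO baseline.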

[4] = BSK_3C_Proliferation: Cell Proliferation Assessment in the BioMAP Diversity Plus: 3C Assay (AID 2283006); settings: primary human endothelial cells (HUVEC);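 for AC50: potency may reflect either rise or fall in cell number versus DMSO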
How it was run: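 HUVEC, sub-confluent; 48 h chemical exposure; 10% TCA fix, 0.1% SRB stain, A560 total protein. Gain or loss of signal fitted both directions vs DMSO control.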

[5] = target: Peroxisome proliferator-activated receptor gamma (Homo sapiens) (UniProt P37231); experiment: ATG_PPARg_TRANS: Attagene TRANS-FACTORIAL HepG2 Assay for human Peroxisome Proliferator-activated Receptor-gamma (PPARg) (AID 2283007; active = hit-call score of the fitted dose curve at least 0.9, where 1 is the maximum)
Sequence of Peroxisome proliferator-activated receptor gamma (Homo sapiens) (P37231 whole entry, looked up, the tested form may be a part): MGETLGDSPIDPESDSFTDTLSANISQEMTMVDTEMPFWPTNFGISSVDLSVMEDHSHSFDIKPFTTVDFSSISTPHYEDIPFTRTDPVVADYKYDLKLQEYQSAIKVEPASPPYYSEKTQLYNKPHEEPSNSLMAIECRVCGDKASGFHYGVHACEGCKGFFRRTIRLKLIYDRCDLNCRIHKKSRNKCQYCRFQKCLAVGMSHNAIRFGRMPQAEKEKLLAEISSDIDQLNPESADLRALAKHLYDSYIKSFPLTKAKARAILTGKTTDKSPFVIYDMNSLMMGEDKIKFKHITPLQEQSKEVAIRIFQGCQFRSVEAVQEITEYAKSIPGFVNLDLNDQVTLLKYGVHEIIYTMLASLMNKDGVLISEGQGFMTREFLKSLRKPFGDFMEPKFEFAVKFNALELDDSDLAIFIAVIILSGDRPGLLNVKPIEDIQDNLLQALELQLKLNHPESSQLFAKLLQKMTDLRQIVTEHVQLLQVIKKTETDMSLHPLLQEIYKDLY
How it was run: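 Liver-derived HepG2 cells expressing an exogenous NR-Gal4 chimera alongside GAL4-UAS reporter genes; 24 h exposure. Fluorescence of reporter RT-PCR products, separated by capillary electrophoresis, gives mRNA induction relative to DMSO.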

[6] = target: Nuclear receptor subfamily 1 group I member 2 (Homo sapiens) (UniProt O75469); experiment: ATG_PXR_TRANS: Attagene TRANS-FACTORIAL HepG2 Assay for human Pregnane X Receptor (PXR) (AID 2283008; active = hit-call score of the fitted dose curve at least 0.9, where 1 is the maximum)
Sequence of Nuclear receptor subfamily 1 group I member 2 (Homo sapiens) (O75469 whole entry, looked up, the tested form may be a part): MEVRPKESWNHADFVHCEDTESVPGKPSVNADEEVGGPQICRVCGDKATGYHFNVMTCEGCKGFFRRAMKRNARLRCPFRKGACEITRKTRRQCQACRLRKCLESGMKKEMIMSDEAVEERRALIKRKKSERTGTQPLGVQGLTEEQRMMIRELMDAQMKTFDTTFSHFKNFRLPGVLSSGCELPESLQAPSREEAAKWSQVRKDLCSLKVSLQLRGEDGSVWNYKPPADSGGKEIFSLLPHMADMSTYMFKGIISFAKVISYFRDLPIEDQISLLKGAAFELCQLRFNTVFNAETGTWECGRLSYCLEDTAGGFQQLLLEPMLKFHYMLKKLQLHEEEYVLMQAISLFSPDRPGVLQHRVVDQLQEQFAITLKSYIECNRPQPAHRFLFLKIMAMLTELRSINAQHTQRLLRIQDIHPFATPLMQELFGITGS
How it was run: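 Multiplexed TRANS reporter panel in HepG2; this component tracks PXR-Gal4-driven reporter mRNA after 24 h dosing, measured by RT-PCR with capillary electrophoresis fluorescence, fitted against DMSO.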

[7] = target: Retinoic acid receptor RXR-alpha (Homo sapiens) (UniProt P19793); experiment: ATG_RXRa_TRANS: Attagene TRANS-FACTORIAL HepG2 Assay for human Retinoid X Receptor alpha (RXRa) (AID 2283012; active = hit-call score of the fitted dose curve at least 0.9, where 1 is the maximum)
Sequence of Retinoic acid receptor RXR-alpha (Homo sapiens) (P19793 whole entry, looked up, the tested form may be a part): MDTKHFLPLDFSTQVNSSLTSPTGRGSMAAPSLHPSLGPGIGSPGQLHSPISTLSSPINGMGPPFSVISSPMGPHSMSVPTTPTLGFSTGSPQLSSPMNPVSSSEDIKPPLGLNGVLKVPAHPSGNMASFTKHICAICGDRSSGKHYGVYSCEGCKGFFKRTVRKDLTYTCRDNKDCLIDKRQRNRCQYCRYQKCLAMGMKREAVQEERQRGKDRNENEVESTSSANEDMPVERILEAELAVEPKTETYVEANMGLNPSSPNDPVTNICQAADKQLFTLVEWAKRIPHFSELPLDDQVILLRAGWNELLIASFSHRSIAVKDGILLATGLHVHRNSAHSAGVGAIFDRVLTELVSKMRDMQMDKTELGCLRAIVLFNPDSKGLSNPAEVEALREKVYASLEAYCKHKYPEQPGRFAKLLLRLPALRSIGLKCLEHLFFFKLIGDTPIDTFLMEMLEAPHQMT
How it was run: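 Read-out: fluorescent reporter-transcript fragments quantified by capillary electrophoresis after RT-PCR. Transiently transfected HepG2 cells carrying GAL4-UAS reporters and NR-GAL4 chimeras were exposed to chemical for 24 h; activity scored as increase over DMSO.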

[8] = target: human Thyroid Receptor alpha (THRa1), THRA (gene 7067) (UniProt P10827); experiment: ATG_THRa1_TRANS: Attagene TRANS-FACTORIAL HepG2 Assay for human Thyroid Receptor alpha (THRa1) (AID 2283014; active = hit-call score of the fitted dose curve at least 0.9, where 1 is the maximum)
Sequence of human Thyroid Receptor alpha (THRa1), THRA (gene 7067) (P10827 whole entry, looked up, the tested form may be a part): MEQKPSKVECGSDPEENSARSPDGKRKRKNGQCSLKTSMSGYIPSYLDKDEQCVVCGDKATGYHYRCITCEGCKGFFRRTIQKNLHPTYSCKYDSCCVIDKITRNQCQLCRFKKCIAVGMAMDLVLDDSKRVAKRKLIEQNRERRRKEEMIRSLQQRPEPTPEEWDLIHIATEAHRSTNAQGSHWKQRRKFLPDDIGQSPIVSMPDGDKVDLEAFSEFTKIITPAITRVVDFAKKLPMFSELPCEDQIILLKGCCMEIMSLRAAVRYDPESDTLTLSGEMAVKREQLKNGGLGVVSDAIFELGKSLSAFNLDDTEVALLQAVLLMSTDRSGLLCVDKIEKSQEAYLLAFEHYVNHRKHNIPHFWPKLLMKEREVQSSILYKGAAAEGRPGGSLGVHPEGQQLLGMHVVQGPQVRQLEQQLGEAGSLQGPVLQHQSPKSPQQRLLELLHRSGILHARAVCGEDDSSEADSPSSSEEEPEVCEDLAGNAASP
How it was run: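 Transcripts from GAL4-UAS-driven reporters, measured after 24 h compound exposure by RT-PCR plus capillary electrophoresis of 6-FAM-labeled fragments, were fitted for gain of signal relative to DMSO. Cells: transiently transfected HepG2 expressing NR-Gal4 chimeras.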

[9] = read-out: Interleukin-1 alpha (IL1a), IL1A (gene 3552); experiment: BSK_BE3C_IL1a: BioMAP Diversity Plus: BE3C Assay for Interleukin-1 alpha (IL1a) Biomarker Activity (AID 2283016); settings: primary human bronchial epithelial cells; actives raise or lower the signal
How it was run: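 ELISA read-out of IL-1a from human lung bronchial epithelial primary cells, 24 h post-dose. Gain or loss of signal fitted relative to DMSO negative control.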

[10] = read-out: Monocyte Chemoattractant Protein-1 (MCP1), CCL2 (gene 6347); experiment: BSK_3C_MCP1: BioMAP Diversity Plus: 3C Assay for Monocyte Chemoattractant Protein-1 (MCP1) Biomarker Activity (AID 2283017); settings: primary human endothelial cells (HUVEC); actives raise or lower the signal
How it was run: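 MCP-1 was measured by ELISA 24 h after dosing in primary HUVEC 3C cultures and fitted in both directions relative to DMSO; cytotoxicity was checked by SRB total-protein staining in parallel wells.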

[11] = read-out: Monocyte Chemoattractant Protein-1 (MCP1), CCL2 (gene 6347); experiment: BSK_4H_MCP1: BioMAP Diversity Plus: 4H Assay for Monocyte Chemoattractant Protein-1 (MCP1) Biomarker Activity (AID 2283018); settings: primary human endothelial cells (HUVEC); actives raise or lower the signal
How it was run: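 HUVEC primary cells, 24 h post-dose, MCP-1 by ELISA. Gain or loss of signal fitted bidirectionally vs DMSO baseline. Cytotoxicity: SRB stain (0.1% after 10% TCA fixation), read 560 nm, parallel cultures.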

[12] = read-out: Interleukin-8 (IL8), CXCL8 (gene 3576); experiment: BSK_3C_IL8: BioMAP Diversity Plus: 3C Assay for Interleukin-8 (IL8) Biomarker Activity (AID 2283020); settings: primary human endothelial cells (HUVEC); actives raise or lower the signal
How it was run: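 HUVEC, 3C stimulation; 24 h compound exposure; IL-8 read by ELISA; gain or loss of signal fitted relative to DMSO control.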

[13] = target: human RAR-related Orphan Receptor gamma (RORg), RORC (gene 6097) (UniProt P51449); experiment: ATG_RORg_TRANS: Attagene TRANS-FACTORIAL HepG2 Assay for human RAR-related Orphan Receptor gamma (RORg) (AID 2283011; active = hit-call score of the fitted dose curve at least 0.9, where 1 is the maximum)
Sequence of human RAR-related Orphan Receptor gamma (RORg), RORC (gene 6097) (P51449 whole entry, looked up, the tested form may be a part): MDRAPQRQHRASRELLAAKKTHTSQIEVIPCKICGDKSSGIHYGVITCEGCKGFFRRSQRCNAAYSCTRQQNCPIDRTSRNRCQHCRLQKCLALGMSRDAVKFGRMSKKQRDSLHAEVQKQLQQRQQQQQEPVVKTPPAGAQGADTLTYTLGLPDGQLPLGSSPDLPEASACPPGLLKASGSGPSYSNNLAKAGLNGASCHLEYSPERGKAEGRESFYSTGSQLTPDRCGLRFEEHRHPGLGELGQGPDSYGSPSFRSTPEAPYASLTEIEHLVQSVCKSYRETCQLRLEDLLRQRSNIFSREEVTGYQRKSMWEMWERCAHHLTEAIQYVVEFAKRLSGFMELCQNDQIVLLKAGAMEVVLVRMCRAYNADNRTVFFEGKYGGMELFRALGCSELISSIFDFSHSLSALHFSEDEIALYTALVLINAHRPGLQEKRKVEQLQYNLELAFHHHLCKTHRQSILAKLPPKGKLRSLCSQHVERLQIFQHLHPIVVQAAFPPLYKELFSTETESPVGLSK
How it was run: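 Reporter transcripts from a transfected RORg-GAL4 chimera in HepG2 cells were quantified 24 h after dosing by RT-PCR, 6-FAM labelling, HpaI digestion and capillary electrophoresis; increases over DMSO baseline were fitted.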

[14] = read-out: E-selectin (Homo sapiens) (UniProt P16581); experiment: BSK_3C_Eselectin: BioMAP Diversity Plus: 3C Assay for Eselectin Biomarker Activity (AID 2283015); settings: primary human endothelial cells (HUVEC); actives raise or lower the signal
How it was run: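 E-selectin ELISA readout, fitted bidirectionally relative to DMSO, taken 24 h post-dosing in HUVEC cultures of the 3C system. Overt cytotoxicity tracked with sulforhodamine B staining of parallel wells.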

[15] = target: human Retinoic Acid Receptor beta (RARb), RARB (gene 5915) (UniProt P10826); experiment: ATG_RARb_TRANS: Attagene TRANS-FACTORIAL HepG2 Assay for human Retinoic Acid Receptor beta (AID 2283004; active = hit-call score of the fitted dose curve at least 0.9, where 1 is the maximum)
How it was run: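 Induction of reporter mRNA from a chimeric RARb-Gal4 construct was measured by RT-PCR, FAM labelling, HpaI digestion and capillary electrophoresis. Measurements followed 24 h compound treatment of transiently transfected human HepG2 liver cells, with DMSO as baseline.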

[16] = target: Retinoic acid receptor alpha (Homo sapiens) (UniProt P10276); experiment: ATG_RARa_TRANS: Attagene TRANS-FACTORIAL HepG2 Assay for human Retinoic Acid Receptor alpha (RARa) (AID 2283005; active = hit-call score of the fitted dose curve at least 0.9, where 1 is the maximum)
Sequence of Retinoic acid receptor alpha (Homo sapiens) (P10276 whole entry, looked up, the tested form may be a part): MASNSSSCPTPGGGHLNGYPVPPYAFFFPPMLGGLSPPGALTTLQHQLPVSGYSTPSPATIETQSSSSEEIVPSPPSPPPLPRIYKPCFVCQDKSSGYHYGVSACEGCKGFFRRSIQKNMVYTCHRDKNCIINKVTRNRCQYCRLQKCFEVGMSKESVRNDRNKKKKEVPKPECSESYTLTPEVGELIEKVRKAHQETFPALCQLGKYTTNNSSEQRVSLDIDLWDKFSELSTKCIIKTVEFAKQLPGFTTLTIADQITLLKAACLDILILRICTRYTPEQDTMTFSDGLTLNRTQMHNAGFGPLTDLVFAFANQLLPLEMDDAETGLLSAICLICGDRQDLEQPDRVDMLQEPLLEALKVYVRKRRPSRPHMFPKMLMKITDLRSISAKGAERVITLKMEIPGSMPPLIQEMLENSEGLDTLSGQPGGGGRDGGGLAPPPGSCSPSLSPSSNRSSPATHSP
How it was run: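 HepG2 cells transiently transfected with multiple reporter units expressing chimeric RARα-GAL4 fusion, with GAL4-UAS-driven reporters. After 24 h compound exposure, reporter mRNA induction quantified by RT-PCR and capillary electrophoresis with fluorescent labeling; gain-of-signal fitted relative to DMSO control.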

[17] = target: human RAR-related Orphan Receptor beta (RORb), RORB (gene 6096) (UniProt Q92753); experiment: ATG_RORb_TRANS: Attagene TRANS-FACTORIAL HepG2 Assay for human RAR-related Orphan Receptor beta (RORb) (AID 2283010; active = hit-call score of the fitted dose curve at least 0.9, where 1 is the maximum)
How it was run: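 HepG2, transient MRTU transfection (GAL4-UAS reporters, exogenous NR-Gal4 chimeras); 24 h compound exposure; total RNA → RT-PCR → 6-FAM primer extension → HpaI digest → CE fluorescence. Positive direction vs DMSO baseline.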

[18] = target: human Retinoid X Receptor beta (RXRb), RXRB (gene 6257) (UniProt P28702); experiment: ATG_RXRb_TRANS: Attagene TRANS-FACTORIAL HepG2 Assay for human Retinoid X Receptor beta (RXRb) (AID 2283013; active = hit-call score of the fitted dose curve at least 0.9, where 1 is the maximum)
Sequence of human Retinoid X Receptor beta (RXRb), RXRB (gene 6257) (P28702 whole entry, looked up, the tested form may be a part): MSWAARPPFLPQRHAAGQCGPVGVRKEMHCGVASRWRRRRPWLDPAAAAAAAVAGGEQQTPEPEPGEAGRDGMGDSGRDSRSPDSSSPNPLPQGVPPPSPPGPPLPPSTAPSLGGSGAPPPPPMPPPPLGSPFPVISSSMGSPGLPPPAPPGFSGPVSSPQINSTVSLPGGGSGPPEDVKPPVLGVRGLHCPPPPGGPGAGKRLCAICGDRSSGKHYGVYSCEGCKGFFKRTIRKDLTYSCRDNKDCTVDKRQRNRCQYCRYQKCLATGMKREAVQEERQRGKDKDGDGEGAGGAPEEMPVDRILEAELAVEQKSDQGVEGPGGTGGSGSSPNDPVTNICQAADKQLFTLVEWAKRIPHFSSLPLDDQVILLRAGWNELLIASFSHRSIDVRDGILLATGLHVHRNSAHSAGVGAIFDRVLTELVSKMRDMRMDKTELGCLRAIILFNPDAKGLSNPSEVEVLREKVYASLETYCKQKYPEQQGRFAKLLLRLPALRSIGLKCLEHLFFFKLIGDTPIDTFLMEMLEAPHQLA
How it was run: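 Read-out: reporter mRNA induction via RT-PCR plus capillary electrophoresis fluorescence, analysed as signal increase relative to DMSO. Cells were human HepG2, transiently transfected with GAL4-UAS reporter constructs and chimeric receptor-Gal4 fusions, dosed for 24 h.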

[19] = read-out: Human Leukocyte Antigen - DR isotype (HLADR), HLA-DRA (gene 3122); experiment: BSK_3C_HLADR: BioMAP Diversity Plus: 3C Assay for Human Leukocyte Antigen - DR isotype (HLADR) Biomarker Activity (AID 2283019); settings: primary human endothelial cells (HUVEC); actives raise or lower the signal
How it was run: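 Bidirectional fitting against DMSO was applied to the HLA-DR ELISA signal from human umbilical vein endothelial cells, 24 h post-dose. Cytotoxicity came from parallel SRB total-protein staining; 3C proliferation was counted by SRB at 48 h.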

[20] = target: human Retinoic Acid Receptor gamma (RARg), RARG (gene 5916) (UniProt P13631); experiment: ATG_RARg_TRANS: Attagene TRANS-FACTORIAL HepG2 Assay for human Retinoic Acid Receptor gamma (RARg) (AID 2283009; active = hit-call score of the fitted dose curve at least 0.9, where 1 is the maximum)
How it was run: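 Readout: reporter transcript levels via RT-PCR, 6-FAM primer-extension labelling, HpaI digestion and capillary electrophoresis. Cells: HepG2 carrying transfected RARg-GAL4 chimera plus UAS reporter set. Dosing 24 h; DMSO negative control.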

Measured: AC50

Sequence of E-selectin (Homo sapiens) (P16581 whole entry, looked up): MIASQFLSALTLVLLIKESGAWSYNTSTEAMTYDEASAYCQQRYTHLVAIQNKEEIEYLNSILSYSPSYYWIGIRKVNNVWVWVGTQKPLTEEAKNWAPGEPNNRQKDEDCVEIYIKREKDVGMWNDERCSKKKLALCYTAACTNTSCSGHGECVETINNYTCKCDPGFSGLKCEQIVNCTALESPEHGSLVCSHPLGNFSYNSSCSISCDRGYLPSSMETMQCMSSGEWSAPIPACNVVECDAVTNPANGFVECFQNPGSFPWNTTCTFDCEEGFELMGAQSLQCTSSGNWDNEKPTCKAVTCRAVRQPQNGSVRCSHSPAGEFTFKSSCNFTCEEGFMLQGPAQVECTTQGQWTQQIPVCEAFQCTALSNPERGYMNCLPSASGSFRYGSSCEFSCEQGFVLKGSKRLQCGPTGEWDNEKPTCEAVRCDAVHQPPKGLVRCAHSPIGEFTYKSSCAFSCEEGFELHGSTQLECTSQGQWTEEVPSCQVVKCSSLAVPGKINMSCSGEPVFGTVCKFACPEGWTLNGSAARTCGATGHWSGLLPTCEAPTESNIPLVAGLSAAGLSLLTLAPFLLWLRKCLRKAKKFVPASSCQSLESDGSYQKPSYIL

CC(=O)OC(c1ccccc1)C(Cl)(Cl)Cl (stereo not drawn)
active: [6] 59 µM
not listed: [13] | [14] | [15] | [16] | [17] | [18] | [19] | [20]
inactive: all other assays above

Cc1ccccc1N
not listed: [5] | [6] | [15] | [16] | [17] | [18] | [19] | [20]
inactive: all other assays above

O=C(O)C(Cl)(Cl)Cl
not listed: [2] | [5] | [6] | [20]
inactive: all other assays above

CCCCCCCCC(=O)NCc1ccc(O)c(OC)c1
active: [4] 13.6 µM | [5] 27.3 µM | [11] 3.97 µM | [19] 20 µM
inactive: [1] | [2] | [3] | [6] | [20] | [9] | [10] | [12]

C=CC(=O)OCCCCCC(C)C
not listed: [6] | [8] | [14] | [15] | [16] | [17] | [19] | [20]
inactive: all other assays above

CCCCCCCCSC(=O)Oc1cc(Cl)nnc1-c1ccccc1
inactive: [1] | [2] | [13] | [7] | [18]
active: [5] 24.3 µM

COP(=S)(OC)Oc1c(Cl)cc(C)cc1Cl
active: [4] 20 µM | [6] 6.51 µM | [18] 22 µM | [14] 29 µM | [10] 31.4 µM | [11] 3.97 µM | [19] 20 µM
inactive: [1] | [2] | [3] | [5] | [7] | [9] | [12]

C[C@]12CCC(=O)C[C@@H]1CC[C@@H]1[C@@H]2CC[C@]2(C)[C@@H](O)CC[C@@H]12
active: [4] 18.3 µM | [10] 26.9 µM | [19] 27.8 µM | [12] 21.5 µM
not listed: [2] | [6] | [13] | [14] | [15] | [16]
inactive: all other assays above
